Data as given in PubChem BioAssay (Tox21).
Calls of active or inactive are those of the source. Where a call stands in place of a potency, no number is given. Calls come from the whole dose curve; as a rule, active = well fitted curve in the direction sought with a large enough effect in the repeat runs; inconclusive = weak or mixed curves; inactive = flat fitted curve, though single readings scatter.

Assay: qHTS assay to test for compound auto fluorescence at 460 nm (blue) in HepG2 cells (AID 720687)
Details: autofluorescence 405/460 nm, 1 h; series mostly up to 46 µM
Description: U.S. Tox21 Program National Center for Advancing Translational Sciences [NCATS] NIH Chemical Genomics Center [NCGC] U.S. Environmental Protection Agency [EPA] National Institutes of Environmental Health Sciences [NIEHS] National Toxicology Program [NTP] U.S. Food and Drug Administration [FDA] Tox21 Assay Overview: Compound auto fluorescence often interferes with screening of the compound library against various biological targets and signaling pathways. Some of these compounds may have fluorophoric properties. Such properties may interfere with the assay outputs resulting in false positives and/or negatives. To decrease such complications and ensure the compound activities are relevant in terms of biological response, the Tox21 10K compound library was screened for auto fluorescence. From the fluorophores used as reporter signals in our screening assays, the auto fluorescence equivalencies of compounds against three fluorophores have been evaluated: Triamterene, Fluorescein and Rose Bengal sodium for blue, green and red fluorescence, respectively. The fluorescence intensities were measured using Excitation/Emission wavelengths at 405/460nm, 485/535nm and 540/590nm for blue, green and red labels, respectively. This assay includes the blue fluorescence data.
Tox21 Assay Protocol Summary: 2,000 HepG2 cells in 5 uL of culture medium (MEM containing 10% FBS) per well were dispensed into black wall/clear bottom 1536-well plates using a Multidrop Combi Dispenser (ThermoFisher Scientific, Waltham, MA). The assay plates were incubated overnight at 37 C to allow cell attachment to the well bottom, followed by the transfer of 23 nL compound or DMSO vehicle by a pintool work station (Kalypsys , San Diego, CA). After the assay plates were incubated for 1 hr at 37 C and 5% CO2, fluorescence intensities in the assay plates were measured by an Envision (PerkinElmer, Shelton, CT) plate reader using three labels for measuring blue, green and red fluorescence at […] 460, 535 and 590 nm respectively.

Row | SMILES | Potency
1 | c1ccc2c(c1)OCC(CN1CCCCC1)O2 (stereo not given) | inactive
2 | O=C(O)/C=C/C(=O)Nc1ccc(S(=O)(=O)Nc2nccs2)cc1 | inactive
3 | C[C@H](Cc1ccc(O)c(O)c1)[C@@H](C)Cc1ccc(O)c(O)c1 | inactive
4 | O=C(O)Cc1nn(Cc2ccc(Br)cc2F)c(=O)c2ccccc12 | inactive
5 | NC(=O)[C@H]1O[C@@H](O)[C@H](O)[C@@H](O)[C@@H]1O | inactive
6 | CN(C[C@@H](CC[N+]12CCC(C3CCCCC3)(CC1)CC2)c1ccc(Cl)c(Cl)c1)C(=O)c1cc(C(F)(F)F)cc(C(F)(F)F)c1 | inactive
7 | O=P(O)(O)CP(=O)(O)O | inactive
8 | O=C(N[C@H](CO)[C@H](O)c1ccc([N+](=O)[O-])cc1)C(Cl)Cl | inactive
9 | NCCO/C=C/[C@H](N)C(=O)O | inactive
10 | Oc1ccc(Cl)cc1C1CCCC1 | inactive
11 | CCOc1ccc(NC(=S)Nc2ccc(OCC)cc2)cc1 | inactive
12 | CSCCC(N)C(=O)O (stereo not given) | inactive
13 | O=C(O)COc1ccc(C(=O)c2cccs2)c(Cl)c1Cl | inactive
14 | O=C1c2ccccc2C(=O)C1c1ccc(F)cc1 | inactive
15 | N=C(N)c1ccc(/C=C/c2ccc(C(=N)N)cc2O)cc1 | inactive
16 | O=C(Nc1ccccc1)c1cc(Cl)ccc1O | inactive
17 | CC(C)COC(=O)OCN1C(=O)CN(CCN2CC(=O)N(COC(=O)OCC(C)C)C(=O)C2)CC1=O | inactive
18 | O=C(CCN1CCC(c2ccccc2)C1)c1ccc2c(c1)OCCO2 (stereo not given) | inactive
19 | CCCCCCCCCCCCCC(=O)OCC(COP(=O)([O-])OCC[N+](C)(C)C)OC(=O)CCCCCCCCCCCCC (stereo not given) | inactive
20 | NC(N)=NCCCCN=C(N)N | inactive

Row | SMILES | Potency
21 | Cc1cc(=O)c(C(=O)N[C@@H](C(=O)N[C@@H]2C(=O)N3C(C(=O)O)=C(CSc4nnnn4C)CS[C@H]23)c2ccc(O)cc2)c[nH]1 | inactive
22 | CN1C(=O)C[C@@H](C(=O)N[C@@H](Cc2cnc[nH]2)C(=O)N2CCC[C@H]2C(N)=O)NC1=O | inactive
23 | CN(Cc1ccccc1)Cc1ccccc1 | inactive
24 | CO[C@H]1C[C@@H]2CC[C@@H](C)[C@@](O)(O2)C(=O)C(=O)N2CCCC[C@H]2C(=O)O[C@H]([C@H](C)C[C@@H]2CC[C@@H](O)[C@H](OC)C2)CC(=O)[C@H](C)C=C(C)[C@@H](O)[C@@H](OC)C(=O)[C@H](C)C[C@H](C)/C=C/C=CC=C1C | inactive
25 | CNCC(=O)N[C@@H](CCCN=C(N)N)C(=O)N[C@H](C(=O)N[C@@H](Cc1ccc(O)cc1)C(=O)N[C@H](C(=O)N[C@@H](Cc1cnc[nH]1)C(=O)N1CCC[C@H]1C(=O)N[C@@H](C)C(=O)O)C(C)C)C(C)C | inactive
26 | O=C1OC(O)C(C(Cl)Cl)=C1Cl (stereo not given) | inactive
27 | CC[C@@H](C)[C@H](N)C(=O)O | inactive
28 | COC(=O)C[C@](O)(CCCC(C)(C)O)C(=O)O[C@@H]1C(OC)=CC23CCCN2CCc2cc4c(cc2[C@H]13)OCO4 (stereo not given in full) | inactive
29 | C=C1[C@H](CO)[C@@H](O)C[C@@H]1n1cnc2c(=O)[nH]c(N)nc21 | inactive
30 | Cc1onc(-c2c(F)cccc2Cl)c1C(=O)N[C@@H]1C(=O)N2[C@@H]1SC(C)(C)[C@@H]2C(=O)O | inactive
31 | CC12CCC(C[N+](C)(CCC[N+](C)(C)C)C1)C2(C)C (stereo not given) | inactive
32 | C=C1[C@@H]2CC[C@@H](C2)C1(C)C | inactive
33 | COc1ccc2ccccc2c1 | inactive
34 | C/C=C/C1=C(C(=O)O)N2C(=O)[C@@H](NC(=O)[C@H](N)c3ccc(O)cc3)[C@H]2SC1 | inactive
35 | CS(=O)(=O)c1ccc([C@@H](CC2CCCC2)C(=O)Nc2cnccn2)cc1Cl | inactive
36 | CN1CCN(CCCN2c3ccccc3Sc3ccc(Cl)cc32)CC1 | inactive
37 | CCCCCCCCCCCCCCCC(=O)OC[C@H](COP(=O)([O-])OCC[N+](C)(C)C)OC(=O)CCCCCCCCCCCCCCC | inactive
38 | O=C1c2c(O)cccc2[C@H]([C@@H]2O[C@H](CO)[C@@H](O)[C@H](O)[C@H]2O)c2cc(CO)cc(O)c21 | inactive
39 | NS(=O)(=O)c1cc(Cl)c(Cl)c(S(N)(=O)=O)c1 | inactive
40 | CCc1ncnc2cc(OC)c(OC)cc12 | inactive
